Only a selection was taken, and hits are over-represented in it overall.
ALOX12 inhib – 12-hLO (ALOX12) enzyme inhibition. P18054. 150,000 tested, 0.12% active. Potency, µM (top dose mostly 57.1 µM), for inactives: at the highest dose activity change, negative = inhibition, hits mostly inhibitors. AID 1452. purified 12-hLO, xylenol orange hydroperoxide absorbance; note: potency is the fitted concentration of half-maximal effect; nearly all actives have a fitted effect of over 55% in size
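Xylenol orange chromogenic assay: hydroperoxide from 12hLO oxidises Fe(II), giving red-shifted Fe(III)-XO absorbance. Conditions: 150 nM enzyme, 40 uM arachidonic acid, 25 mM Hepes pH 7.0, 0.01% Triton X-100, 30 min, room temperature.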
IMPase inh – cell-permeable inhibitors of inositol monophosphatase (IMPase); P97697; CHO-M1 cells, IP1 accumulation, HTRF TR-FRET ratio; inhibition (IP1 accumulation), % at 46.1 µM; 120,000 tested, under 10 active; AID 901; active = well fitted curve in the direction sought with a large enough effect in the signal ratio, not every such curve was filed as active; inconclusive = small, poorly fitted or top-dose-only effect, or a change in a side signal; inactive = no such curve, though single readings can be large or run the other way; the % refers to the signal ratio;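 note: cells stimulated with carbachol in lithium chloride buffer; plate controls were DMSO basal wells for no effect and reference inhibitor wells for full effect; higher means more IMPase inhibition seen as more IP1 and lower FRET ratio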
Target sequence (P97697 whole entry, looked up): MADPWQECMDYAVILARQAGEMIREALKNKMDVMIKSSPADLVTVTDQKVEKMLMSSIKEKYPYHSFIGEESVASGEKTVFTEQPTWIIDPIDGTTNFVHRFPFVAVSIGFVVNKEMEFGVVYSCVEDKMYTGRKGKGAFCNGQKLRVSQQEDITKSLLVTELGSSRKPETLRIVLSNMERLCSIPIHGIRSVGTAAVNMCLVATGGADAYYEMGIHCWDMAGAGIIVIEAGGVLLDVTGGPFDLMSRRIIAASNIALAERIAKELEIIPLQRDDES
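CHO-M1 cells (CHO stably expressing M1 receptor), compound up to 46 uM final, stimulated with carbachol (50 uM as added) in buffer with 50mM LiCl, pH 7.4, 30 min at 37C. Cytosolic IP1 read by TR-FRET; AC50 from Hill fits.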
IMPase Li inh – membrane-permeable IMPase blocker, potentiated with lithium | CHO-M1 cells, IP1 TR-FRET (IP-One), carbachol + lithium | Potency, µM (series often up to 59.4 µM), inactives show top-dose activity, negative = IMPase inhibition, usual class: inhibitors | 210,000 tested, 0.35% active | AID 1457;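 note: IP1 builds up when IMPase is blocked and the TR-FRET signal falls; potency is the fitted concentration of half-maximal effect; plate controls were basal vehicle for no effect and high inhibitor control for full effect; nearly all actives have a fitted effect of over 50% in size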
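Concentration–response in CHO-M1 cells, lithium-potentiated; 30 min at 37C. IP1 detected by competitive TR-FRET after 10 min lysis at RT. Hill-fitted AC50.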
ALOX15B inhib – blocks human 15-lipoxygenase 2 activity; Potency, µM (titrated, usually from 57.1 µM), for the others: at the top dose activity change, negative = inhibition, usual class: inhibitors; O15296; purified 15hLO-2, xylenol orange hydroperoxide absorbance; 110,000 tested, 0.56% active; note: potency is the fitted concentration of half-maximal effect; nearly all actives have a fitted effect of over 60% in size
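Read-out: hydroperoxide product oxidises ferrous iron, measured as xylenol orange complex via the 573-to-405 nm absorbance ratio after 30 min. Reaction: 50 nM enzyme, 15 min compound preincubation, 45 uM arachidonic acid, 90 min RT, Hepes pH 7.5 with Triton X-100.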
PNC assembly inh – perinucleolar compartment assembly inhibition; PC3M PTB-GFP, PNC prevalence imaging, 16 h; active compounds read low; 140,000 tested, 3.1% active; activity change (PNC), negative = inhibition, % at 10 µM;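 active = readout at or below -70, meaning at least 70% loss of cells showing the perinucleolar compartment, a nuclear body marking cancer cells; inconclusive = readout between -30 and a set limit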;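 note: plate controls were DMSO wells for no effect and camptothecin positive control wells for full effect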
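Compounds are pinned in duplicate onto adhered PC3M cells stably expressing GFP-tagged PTB and incubated 16 h at 37 C. Cells are then fixed, nuclei stained with Hoechst, and PNC-positive cells counted.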
* hit, by the source's call; u = inconclusive; x = not tested or not shown; [ ] = dose if it differs, or a comment. Unless noted, calls come from the whole dose curve; as a rule, active = well fitted curve in the direction sought with a large enough effect; inconclusive = small, poorly fitted or top-dose-only effect, or another doubt; inactive = no such curve, though single readings can be large; an effect the other way counts as inactive or inconclusive. Unless noted, % is set by controls: 0 for no effect and ±100 for the full control effect.

SMILES	ALOX12 inhib	IMPase inh	IMPase Li inh	ALOX15B inhib	PNC assembly inh
CCCOc1ccc(NC(=O)CC2C(=O)N(C)C(=S)N2Cc2cccs2)cc1 (stereo not given)	4%	-1	6%	x	-119*
NCCC(O)C(=O)NC1C[C@@H](N)[C@H](O[C@@H]2OC(CN)C(O)C(O)C2O)C(O)[C@H]1O[C@H]1OC(CO)C(O)C(N)C1O (stereo not given in full)	1%	x	13%	0%	x
N#CC1=C(N)Oc2c(ccc3cccnc23)C1c1cccnc1 (stereo not given)	-6%	7	10%	x	-19
COc1ccccc1CNC(=O)CSc1nc(N)c(C#N)c(-c2cccs2)c1C#N	-7%	-1	3.5µM*	-10%	71
O=C(CSc1nnc2scc(-c3ccc(Cl)cc3)n12)NCc1ccc2c(c1)OCO2	-3%	11	14%[38.3 µM]	-7%	-86*
CCOc1cc(NC(=S)Nc2ccccc2)c(OCC)cc1NC(=O)c1ccc(OC)cc1	-25%	5	-8%[38.3 µM]	25µM*	u
CCc1nnc(NC(=O)C2COc3ccccc3O2)s1 (stereo not given)	-5%	1	36%[38.3 µM]	-4%	-80*
CCOC(=O)N1CCN(S(=O)(=O)c2ccc(Br)s2)CC1	-5%	-3	-2%[38.3 µM]	2%[2.29 µM]	-90*
Nc1ncnc2c1nc(-c1ccccc1)n2[C@H]1O[C@@H](CO)[C@@H](O)[C@H]1O	1%[11.4 µM]	x	0%	-5%[11.4 µM]	x
O=c1[nH]c2ccc(Br)cc2c(-c2ccccc2)c1CN1CCOCC1	-22%	-10	7%[38.3 µM]	1%	-90*
CC(C)(C)c1ccc(Oc2ccc(NC(=O)C3CC=CCC3C(=O)O)cc2)cc1 (stereo not given)	x	x	-19%	x	x
CO[C@H]1C=CO[C@]2(C)Oc3c(C)c(O)c4c(O)c(c5c(c4c3C2=O)NC2(CCN(CC(C)C)CC2)N=5)=NC(=O)C(C)=CC=C[C@@H](C)[C@@H](O)[C@@H](C)[C@@H](O)[C@@H](C)[C@@H](OC(C)=O)[C@@H]1C	3%[25.6 µM]	1[20.6 µM]	-1%	24%[25.6 µM]	x
COc1ccc2c(c1)C(c1cc(OC)c(OC)c(OC)c1)CC(=O)O2 (stereo not given)	-4%[0.00818 µM]	x	12%	-13%[0.0915 µM]	x
O=C1c2ccccc2C(=O)C1(O)O	u	x	2%	25µM*	x
O=[N+]([O-])c1ccc(O)c(/C=N\N=C2c3ccccc3-c3ccccc32)c1	0%	x	20%	x	u
CC1(c2ccccc2)CC(C)(C)N(C(=O)c2ccccc2Cl)c2ccccc21 (stereo not given)	x	-5	x	x	x
Cc1ccc2c(c1)N[C@H](c1ccc(C(=O)O)cc1)c1cccn1-2	-7%[11.4 µM]	x	-20%	-9%[11.4 µM]	x
Cn1c(=O)c2c(nc(SCC(=O)NCc3ccc4c(c3)OCO4)n2Cc2ccc(Cl)cc2)n(C)c1=O	0%	-3	28%	x	-100*
CCCCSc1cnn(-c2ccccc2)c(=O)c1SCCCC	-3%	u	-24%	x	-81*
O=C1CC(Sc2nnc(-c3ccccc3O)o2)C(=O)N1c1ccccc1 (stereo not given)	-16%	-20	-15%[38.3 µM]	-15%	-18
O=C(CCCOc1ccc(Cl)cc1)N1CCCCCC1	-2%	8	52%[38.3 µM]	-3%	-99*
COC(=O)N1CCC[C@@]2(CCN(C(=O)Nc3ccc(OC)cc3)C2)C1	0%	x	4%	-2%	x
Cc1ccc(C)c(OCCn2c(=O)c3c(ncn3C3CCCC3)n(Cc3ccccc3)c2=O)c1	-5%	x	16%	x	-119*
COc1cccc(Oc2cn[nH]c2-c2ccc(O)cc2O)c1	-27%	1	13%[38.3 µM]	-4%	-86*
COc1ccc(-c2nc3cnc(OC)nc3n(C3CC3)c2=O)cc1	1%	x	13µM*	15%	x
SMILES	ALOX12 inhib	IMPase inh	IMPase Li inh	ALOX15B inhib	PNC assembly inh
O=C(COC(=O)CNC(=O)C12CC3CC(CC(C3)C1)C2)NC1CCS(=O)(=O)C1 (stereo not given)	1%	x	-2%	x	u
CC1=CCC(C(=O)O)C(C(=O)O)C1 (stereo not given)	-4%	-3	-3%[38.3 µM]	6%	u
Cc1scc(-c2n[nH]c(=S)n2C(C)c2ccccc2)c1C (stereo not given)	-13%	x	14%	x	-14
O=C(c1ccc(S(=O)(=O)Cc2ccccc2F)c([N+](=O)[O-])c1)N1CCCC1	x	x	-2%	x	x
NC1=CC(=O)c2cccc3cccc1c23	-3%	u	13µM*	x	104
Cc1ccc(-n2c(C)cc(C3N=C(N)Nc4nc5ccccc5n43)c2C)c(C)c1 (stereo not given)	-1%	10	41%[38.3 µM]	3%	14
O=c1c2ccccc2oc2nc(-c3ccco3)n(CCc3ccccc3)c(=O)c12	-5%	-2	7%[38.3 µM]	-5%	-100*
CC1=CS(=O)(=O)CC1Sc1ncn[nH]1 (stereo not given)	1%	-1	3%	x	-100*
O=S(=O)(NCCCCCNS(=O)(=O)c1ccccc1)c1ccccc1	-1%	5	6%[38.3 µM]	0%	-91*
Cc1ccc(NC(=O)Cn2cc(S(=O)(=O)N3CCN(c4ccccc4F)CC3)c3ccccc3c2=O)cc1F	x	-7	x	x	x
CCC(C)NC(=O)c1ccc2c(c1)N=C(C)c1cc(C)ccc1S2 (stereo not given)	x	3	x	x	x
Cc1ccc(Cn2ncc(Cl)c(Cl)c2=O)cc1	-2%	x	0%	x	-105*
Cc1ccc(-n2nc3ccc(N)cc3n2)cc1	-12%	-23	-23%[38.3 µM]	-10%	-10
Cc1c(/C(O)=C2/C(=O)C(=O)N(Cc3cccnc3)C2c2cccs2)cnn1-c1ccccc1 (stereo not given)	-15%	u	7.1µM*	-10%	8
COc1cccc(-c2ccc3ncnc(NCc4ccc(OC)cc4OC)c3c2)c1	x	x	26%	9%	x
Cc1ccc2[nH]c(-c3ccc(F)cc3F)cc(=O)c2c1	1%[0.00818 µM]	x	-12%	-4%[0.0915 µM]	x
COc1ccccc1-c1nc2n(n1)C(c1ccccc1Cl)C(C(=O)Nc1cccnc1)=C(C)N2 (stereo not given)	x	4	x	x	x
COc1cccc(Cn2c(=O)c(-c3cccc(Cl)c3)nc3cncnc32)c1	-3%	x	5%	9%	x
COc1ccc(-n2c(=O)c3c4c(sc3n3c(SC(C)C)nnc23)COC(C(C)C)C4)cc1 (stereo not given)	x	4	x	x	x
O=C(O)C=Cc1ccc(Cn2ccnc2)cc1	-4%	0	3%	0%	x
CCOC(=O)c1cc(-c2cc3ccccc3o2)nc2c1c(=O)[nH]c(=O)n2CCOC	6%	-9	10µM*	u	31
Cc1ccc(NC2=C/C(=N/S(=O)(=O)c3cccs3)c3ccccc3C2=O)cc1	1%	x	22%	x	-101*
Cc1ccc2cc(C#N)c(SCC(=O)NNC(=O)Cc3ccccc3)nc2c1	-1%	x	13µM*	x	-5
COc1ccccc1CNC(=S)NC1CCCCC1	x	x	14%	x	x
O=C(CNS(=O)(=O)/C=C/c1ccccc1)OCC(=O)N1CCC(Cc2ccccc2)CC1	-2%	-2	-1%[38.3 µM]	-2%	-107*
Cc1ccccc1NS(=O)(=O)c1ccc(NC(=O)CSCc2ccc(Br)cc2)cc1	-4%	-3	3%	-6%	-99*

Compound activity as filed in PubChem BioAssay.
